This assay relates to WPMY1-CANX-COX4. Nature of the assay: phenotypically active (imaging signature differs from DMSO and reproducible) at any of 0.3-9 uM (binary (1 = active, 0 = inactive)); higher = active. Particulars: treatment time: 24 h. Summed up:
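Fifteen gene-edited A549, HepG2 and WPMY1 reporter lines (BFP segmentation plus GFP and RFP/FusionRed markers) were treated at 0.3, 1, 3 or 9 µM for 24 h, four wells each, then imaged live. Live-cell features per well were normalised to DMSO control wells. Deviation required ≥3 of 4 wells beyond the 95th percentile of DMSO Euclidean distances, and reproducibility required median replicate Pearson correlation above the 95th percentile of non-replicates. Phenotypic activity needed both criteria.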
As for `CN1C(=O)CC(C)(c2ccccc2)C1=O` (centres undefined) [methsuximide], the phenotypically active is 0 (inactive).

Turning to `O=C(NCCO)c1cc(C(=O)NCCO)cc(C(=O)NCCO)c1`, the phenotypically active was 0 (inactive). The result for `CO[C@H]1C=CO[C@@]2(C)Oc3c(C)c(O)c4c(O)c(c5c(nc6cc(C)ccn65)c4c3C2=O)NC(=O)C(C)=CC=C[C@H](C)[C@H](O)[C@@H](C)[C@@H](O)[C@@H](C)[C@H](OC(C)=O)[C@@H]1C` [Rifaximin] reads 0 (inactive). On to `N#Cc1ccc(C(c2ccc(C#N)cc2)n2cncn2)cc1` [Letrozole], for which the phenotypically active is 0 (inactive). `NC(=O)c1cccc(-c2cccc(OC(=O)NC3CCCCC3)c2)c1`: the phenotypically active was 0 (inactive). Regarding `O=C(Nc1cccnc1)c1cc(-c2ccnc(F)c2)ccc1OCc1ccccc1`, the phenotypically active was 0 (inactive).

On to `O=C(O)CCCC[C@@H]1SC[C@@H]2NC(=O)N[C@@H]21` [Biotin], for which the phenotypically active was 0 (inactive). As for `NS(=O)(=O)c1cc2c(cc1Cl)NC(C(Cl)Cl)NS2(=O)=O` (centres undefined) [trichlormethiazide], the phenotypically active was 0 (inactive). Regarding `CCn1c(=O)c2cc(C(N)=O)c(N)nc2n(C2CC2)c1=O`, the phenotypically active was 0 (inactive). The result for `CCCSc1nc2c(c(=O)n1-c1ccccc1)SCC2` reads 0 (inactive); that for `COc1cc(C#N)ccc1S(=O)(=O)Nc1ccc2c(c1)cc(C)c(=O)n2C`, 0 (inactive).

Turning to `CC(C)(C)NC[C@H](O)COc1nsnc1N1CCOCC1` [timolol], the phenotypically active was 0 (inactive). The result for `CC[N+](CC)(CC)CCC(O)(c1ccccc1)C1CCCCC1` (centres undefined) [tridihexethyl] reads 0 (inactive). With `COC(=O)C1=CO[C@@H](O[C@@H]2O[C@H](CO)[C@@H](O)[C@H](O)[C@H]2O)[C@H]2[C@@H]1C(=O)C[C@@H]2C` [Verbenaline], the phenotypically active was 0 (inactive).
